Data: paper PMC7862700, “An all-to-all approach to the identification of sequence-specific readers for epigenetic DNA modifications on cytosine”

Columns and labels:
Assay in all cases: DAPPL (digital affinity profiling via proximity ligation, sequencing); 10 mM Tris-HCl pH 7.5, 50 mM NaCl, 1 mM DTT, 4% glycerol, room temperature, 30 min; GST-TFs on glutathione beads, 16-mer random dsDNA library, 0.1% formaldehyde crosslink after washing; high values mean tight binding
Settings in all cases: protein: recombinant; tags: N-terminal GST; dsDNA, one strand shown
[1] = target: T1, FLI1 (Homo sapiens, UniProt Q01543 1-452)
T1 sequence: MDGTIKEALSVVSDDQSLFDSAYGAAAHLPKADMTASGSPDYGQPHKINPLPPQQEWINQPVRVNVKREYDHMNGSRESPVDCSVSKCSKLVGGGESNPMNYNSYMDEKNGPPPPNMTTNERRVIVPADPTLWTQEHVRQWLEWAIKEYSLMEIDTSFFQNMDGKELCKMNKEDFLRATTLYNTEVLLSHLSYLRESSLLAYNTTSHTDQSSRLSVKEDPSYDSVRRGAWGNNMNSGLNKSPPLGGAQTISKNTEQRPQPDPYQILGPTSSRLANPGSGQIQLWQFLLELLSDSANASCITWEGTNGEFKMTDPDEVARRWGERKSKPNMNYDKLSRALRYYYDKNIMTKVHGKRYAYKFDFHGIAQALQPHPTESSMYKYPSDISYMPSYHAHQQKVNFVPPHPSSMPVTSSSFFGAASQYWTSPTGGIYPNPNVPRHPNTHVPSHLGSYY
In short: (§1)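 Pools were built from human transcription factors expressed in yeast as GST fusions, captured on glutathione beads and DNA-barcoded, along with a tag-only sample. Incubation with 200 nmole of a 16-mer random double-stranded DNA library lasted 30 min at room temperature in Tris/NaCl/DTT/glycerol buffer, and was followed by washing, 0.1% formaldehyde crosslinking, proximity ligation, PCR amplification and Illumina NextSeq500 sequencing. Binding signal is the quotient of each hexamer's read frequency for a factor and its frequency for the tag-only sample.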

[2] = target: T2, ELK1 (Homo sapiens, UniProt P19419 1-428)
T2 sequence: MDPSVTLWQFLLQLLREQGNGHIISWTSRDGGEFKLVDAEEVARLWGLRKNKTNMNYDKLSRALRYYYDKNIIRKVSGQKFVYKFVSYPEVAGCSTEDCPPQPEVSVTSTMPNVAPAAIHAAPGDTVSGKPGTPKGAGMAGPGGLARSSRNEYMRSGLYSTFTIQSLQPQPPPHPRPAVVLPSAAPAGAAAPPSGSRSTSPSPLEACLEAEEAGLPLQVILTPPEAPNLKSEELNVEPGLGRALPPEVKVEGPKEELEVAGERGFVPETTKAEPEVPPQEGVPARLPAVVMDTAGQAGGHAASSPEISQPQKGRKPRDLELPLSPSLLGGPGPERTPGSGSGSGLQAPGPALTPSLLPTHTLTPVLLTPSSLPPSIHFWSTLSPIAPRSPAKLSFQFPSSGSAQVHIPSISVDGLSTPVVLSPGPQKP
In short: as §1

[3] = target: T3, GABPA (Homo sapiens, UniProt Q06546 1-454)
T3 sequence: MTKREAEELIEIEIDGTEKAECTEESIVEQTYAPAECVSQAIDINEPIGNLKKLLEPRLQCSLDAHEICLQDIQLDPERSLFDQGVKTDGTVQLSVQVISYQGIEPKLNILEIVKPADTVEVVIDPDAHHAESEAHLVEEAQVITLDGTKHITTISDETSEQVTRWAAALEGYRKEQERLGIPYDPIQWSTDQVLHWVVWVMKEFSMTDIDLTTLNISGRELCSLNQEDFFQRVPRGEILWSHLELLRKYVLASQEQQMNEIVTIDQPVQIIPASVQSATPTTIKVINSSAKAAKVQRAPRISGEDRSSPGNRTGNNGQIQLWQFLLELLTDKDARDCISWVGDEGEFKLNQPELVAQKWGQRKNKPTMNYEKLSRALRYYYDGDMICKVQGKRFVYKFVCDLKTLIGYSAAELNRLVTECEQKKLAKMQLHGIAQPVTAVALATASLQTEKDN
In short: as §1

[4] = target: T4, ERG (Homo sapiens, UniProt P11308 1-479)
T4 sequence: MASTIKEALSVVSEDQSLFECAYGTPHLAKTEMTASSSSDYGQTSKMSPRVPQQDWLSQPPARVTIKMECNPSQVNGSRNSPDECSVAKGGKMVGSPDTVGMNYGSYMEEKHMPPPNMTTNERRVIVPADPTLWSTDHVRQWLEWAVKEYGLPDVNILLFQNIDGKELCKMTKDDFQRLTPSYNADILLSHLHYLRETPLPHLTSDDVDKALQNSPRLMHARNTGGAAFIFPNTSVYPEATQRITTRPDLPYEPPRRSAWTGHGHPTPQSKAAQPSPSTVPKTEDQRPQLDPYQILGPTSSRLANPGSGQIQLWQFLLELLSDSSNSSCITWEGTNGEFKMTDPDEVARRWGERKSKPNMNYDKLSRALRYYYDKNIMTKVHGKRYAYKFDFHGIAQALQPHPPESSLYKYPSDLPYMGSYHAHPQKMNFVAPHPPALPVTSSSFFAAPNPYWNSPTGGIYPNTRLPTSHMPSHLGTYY
In short: as §1

[5] = target: ELF1 (Homo sapiens, UniProt P32519 1-619)
In short: as §1

[6] = target: T5, EHF (Homo sapiens, UniProt Q9NZC4 1-300)
T5 sequence: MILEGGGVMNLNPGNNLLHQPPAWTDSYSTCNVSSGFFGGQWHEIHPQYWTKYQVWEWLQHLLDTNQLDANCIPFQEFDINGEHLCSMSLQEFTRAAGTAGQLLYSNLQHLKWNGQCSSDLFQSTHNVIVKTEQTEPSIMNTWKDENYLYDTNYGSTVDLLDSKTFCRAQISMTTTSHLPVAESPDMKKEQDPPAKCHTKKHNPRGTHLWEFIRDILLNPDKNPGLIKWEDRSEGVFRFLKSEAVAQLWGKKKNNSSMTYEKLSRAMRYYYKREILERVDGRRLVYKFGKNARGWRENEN
In short: as §1

[7] = target: SPI1 (Homo sapiens, UniProt P17947 1-270)
In short: as §1

[8] = target: T6, FEV (Homo sapiens, UniProt Q99581 1-238)
T6 sequence: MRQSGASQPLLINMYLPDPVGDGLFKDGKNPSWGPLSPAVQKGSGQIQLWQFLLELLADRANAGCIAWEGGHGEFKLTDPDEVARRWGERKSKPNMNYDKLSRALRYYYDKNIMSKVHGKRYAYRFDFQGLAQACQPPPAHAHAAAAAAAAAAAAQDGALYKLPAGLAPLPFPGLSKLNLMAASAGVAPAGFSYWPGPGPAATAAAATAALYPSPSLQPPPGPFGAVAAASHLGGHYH
In short: as §1

[9] = target: ETV5 (Homo sapiens, UniProt P41161 1-510)
In short: as §1

[10] = target: ELF4 (Homo sapiens, UniProt Q99607 1-663)
In short: as §1

[11] = target: T7, ETV2 (Homo sapiens, UniProt O00321 1-342)
T7 sequence: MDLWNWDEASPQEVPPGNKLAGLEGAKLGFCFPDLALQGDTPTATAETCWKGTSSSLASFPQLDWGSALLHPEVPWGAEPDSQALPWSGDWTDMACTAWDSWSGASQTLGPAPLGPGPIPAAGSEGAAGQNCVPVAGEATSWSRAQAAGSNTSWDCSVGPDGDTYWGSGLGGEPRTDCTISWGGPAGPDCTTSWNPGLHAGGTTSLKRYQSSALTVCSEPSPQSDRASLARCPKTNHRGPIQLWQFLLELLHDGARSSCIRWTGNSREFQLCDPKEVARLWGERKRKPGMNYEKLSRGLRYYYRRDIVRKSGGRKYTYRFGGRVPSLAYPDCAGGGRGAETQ
In short: as §1

[12] = target: T8, ELF3 (Homo sapiens, UniProt P78545 1-371)
T8 sequence: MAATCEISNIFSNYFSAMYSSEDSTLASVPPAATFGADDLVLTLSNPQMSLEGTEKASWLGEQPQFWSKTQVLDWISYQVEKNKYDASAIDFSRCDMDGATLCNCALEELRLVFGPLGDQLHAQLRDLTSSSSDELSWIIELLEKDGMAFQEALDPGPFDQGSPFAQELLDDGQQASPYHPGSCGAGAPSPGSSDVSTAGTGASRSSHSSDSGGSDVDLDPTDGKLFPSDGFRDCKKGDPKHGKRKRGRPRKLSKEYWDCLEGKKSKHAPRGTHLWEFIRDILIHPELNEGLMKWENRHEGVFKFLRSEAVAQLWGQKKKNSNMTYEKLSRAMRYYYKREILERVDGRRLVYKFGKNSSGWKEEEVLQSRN
In short: as §1

[13] = target: ETV1 (Homo sapiens, UniProt P50549 1-477)
In short: as §1

[14] = target: T9, ERF (Homo sapiens, UniProt P50548 1-548)
T9 sequence: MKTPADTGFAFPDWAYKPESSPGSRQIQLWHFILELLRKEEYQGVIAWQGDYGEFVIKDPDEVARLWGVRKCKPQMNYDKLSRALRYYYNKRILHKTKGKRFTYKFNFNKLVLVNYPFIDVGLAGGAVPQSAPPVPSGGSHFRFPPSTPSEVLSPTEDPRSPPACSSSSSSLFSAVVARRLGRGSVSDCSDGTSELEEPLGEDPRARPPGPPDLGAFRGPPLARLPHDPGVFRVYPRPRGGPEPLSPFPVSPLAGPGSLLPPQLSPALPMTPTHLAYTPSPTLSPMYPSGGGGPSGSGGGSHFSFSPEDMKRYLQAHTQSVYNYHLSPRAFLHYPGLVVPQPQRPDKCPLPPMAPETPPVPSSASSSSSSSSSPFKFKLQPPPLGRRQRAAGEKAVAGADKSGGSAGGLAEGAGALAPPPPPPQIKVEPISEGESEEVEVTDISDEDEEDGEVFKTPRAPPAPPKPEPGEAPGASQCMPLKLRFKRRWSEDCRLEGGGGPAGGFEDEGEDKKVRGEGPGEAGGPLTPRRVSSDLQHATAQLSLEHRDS
In short: as §1

[15] = target: T10, ETV3 (Homo sapiens, UniProt P41162-2 1-143)
T10 sequence: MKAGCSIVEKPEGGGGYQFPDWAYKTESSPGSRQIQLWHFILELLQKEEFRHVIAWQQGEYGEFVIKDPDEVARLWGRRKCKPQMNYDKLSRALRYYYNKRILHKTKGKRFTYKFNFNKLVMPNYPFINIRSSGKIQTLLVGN
In short: as §1

[16] = target: ETV6 (Homo sapiens, UniProt P41212 1-452)
In short: as §1

Chain of ETV1 (P50549 whole entry): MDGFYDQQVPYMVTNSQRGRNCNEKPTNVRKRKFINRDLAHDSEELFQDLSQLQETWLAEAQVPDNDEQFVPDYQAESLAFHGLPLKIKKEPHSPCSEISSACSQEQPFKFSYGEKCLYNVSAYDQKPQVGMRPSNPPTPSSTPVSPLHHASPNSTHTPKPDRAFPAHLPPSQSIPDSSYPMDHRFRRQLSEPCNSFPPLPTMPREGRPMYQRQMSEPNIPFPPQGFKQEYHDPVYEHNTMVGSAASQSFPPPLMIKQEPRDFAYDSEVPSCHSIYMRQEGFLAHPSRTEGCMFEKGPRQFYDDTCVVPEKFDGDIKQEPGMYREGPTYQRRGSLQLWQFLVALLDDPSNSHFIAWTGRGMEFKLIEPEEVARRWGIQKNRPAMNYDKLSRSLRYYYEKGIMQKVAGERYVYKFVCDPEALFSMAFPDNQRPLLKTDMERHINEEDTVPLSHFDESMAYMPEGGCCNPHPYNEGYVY
Chain of ETV6 (P41212 whole entry): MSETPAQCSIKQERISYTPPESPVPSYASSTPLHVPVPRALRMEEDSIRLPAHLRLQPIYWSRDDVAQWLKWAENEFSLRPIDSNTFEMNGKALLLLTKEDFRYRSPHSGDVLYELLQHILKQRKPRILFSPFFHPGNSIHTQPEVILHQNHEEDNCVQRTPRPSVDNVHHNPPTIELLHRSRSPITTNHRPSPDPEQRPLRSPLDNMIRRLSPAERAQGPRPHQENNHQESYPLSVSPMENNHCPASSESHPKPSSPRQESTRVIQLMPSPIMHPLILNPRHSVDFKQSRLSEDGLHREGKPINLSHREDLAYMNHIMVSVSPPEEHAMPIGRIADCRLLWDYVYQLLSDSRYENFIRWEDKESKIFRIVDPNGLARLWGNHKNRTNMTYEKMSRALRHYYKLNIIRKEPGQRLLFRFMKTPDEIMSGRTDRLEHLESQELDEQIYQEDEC
Chain of ETV5 (P41161 whole entry): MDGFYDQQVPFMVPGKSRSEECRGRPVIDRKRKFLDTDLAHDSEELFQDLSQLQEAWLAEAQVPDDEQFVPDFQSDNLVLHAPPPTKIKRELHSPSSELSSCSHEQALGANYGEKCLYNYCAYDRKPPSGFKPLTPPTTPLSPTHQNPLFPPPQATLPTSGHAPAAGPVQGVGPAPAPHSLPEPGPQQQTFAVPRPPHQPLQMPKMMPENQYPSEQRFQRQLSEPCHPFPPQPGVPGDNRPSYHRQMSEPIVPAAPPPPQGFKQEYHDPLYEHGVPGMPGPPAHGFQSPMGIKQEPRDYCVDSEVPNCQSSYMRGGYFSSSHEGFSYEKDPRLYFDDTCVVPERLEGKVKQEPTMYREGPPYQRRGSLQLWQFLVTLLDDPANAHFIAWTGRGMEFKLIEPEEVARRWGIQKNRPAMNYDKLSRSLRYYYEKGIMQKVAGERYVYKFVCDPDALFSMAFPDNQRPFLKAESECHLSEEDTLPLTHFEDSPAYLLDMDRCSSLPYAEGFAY
Chain of ELF4 (Q99607 whole entry): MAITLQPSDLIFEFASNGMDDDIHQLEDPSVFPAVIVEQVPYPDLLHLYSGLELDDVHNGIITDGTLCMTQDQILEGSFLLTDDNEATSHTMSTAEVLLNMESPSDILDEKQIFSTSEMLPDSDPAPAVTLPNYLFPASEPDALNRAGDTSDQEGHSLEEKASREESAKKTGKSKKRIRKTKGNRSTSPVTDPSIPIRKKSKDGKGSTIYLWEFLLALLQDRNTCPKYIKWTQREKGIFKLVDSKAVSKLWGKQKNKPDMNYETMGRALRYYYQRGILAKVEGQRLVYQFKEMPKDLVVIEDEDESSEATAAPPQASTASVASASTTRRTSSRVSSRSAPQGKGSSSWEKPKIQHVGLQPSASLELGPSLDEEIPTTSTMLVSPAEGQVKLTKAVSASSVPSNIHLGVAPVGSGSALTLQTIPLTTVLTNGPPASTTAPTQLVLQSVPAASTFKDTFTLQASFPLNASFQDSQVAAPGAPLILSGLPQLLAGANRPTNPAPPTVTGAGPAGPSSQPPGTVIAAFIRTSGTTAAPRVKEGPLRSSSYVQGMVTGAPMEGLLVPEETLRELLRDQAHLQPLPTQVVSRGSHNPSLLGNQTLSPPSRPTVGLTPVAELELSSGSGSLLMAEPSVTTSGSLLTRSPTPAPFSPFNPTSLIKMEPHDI
Chain of ELF1 (P32519 whole entry): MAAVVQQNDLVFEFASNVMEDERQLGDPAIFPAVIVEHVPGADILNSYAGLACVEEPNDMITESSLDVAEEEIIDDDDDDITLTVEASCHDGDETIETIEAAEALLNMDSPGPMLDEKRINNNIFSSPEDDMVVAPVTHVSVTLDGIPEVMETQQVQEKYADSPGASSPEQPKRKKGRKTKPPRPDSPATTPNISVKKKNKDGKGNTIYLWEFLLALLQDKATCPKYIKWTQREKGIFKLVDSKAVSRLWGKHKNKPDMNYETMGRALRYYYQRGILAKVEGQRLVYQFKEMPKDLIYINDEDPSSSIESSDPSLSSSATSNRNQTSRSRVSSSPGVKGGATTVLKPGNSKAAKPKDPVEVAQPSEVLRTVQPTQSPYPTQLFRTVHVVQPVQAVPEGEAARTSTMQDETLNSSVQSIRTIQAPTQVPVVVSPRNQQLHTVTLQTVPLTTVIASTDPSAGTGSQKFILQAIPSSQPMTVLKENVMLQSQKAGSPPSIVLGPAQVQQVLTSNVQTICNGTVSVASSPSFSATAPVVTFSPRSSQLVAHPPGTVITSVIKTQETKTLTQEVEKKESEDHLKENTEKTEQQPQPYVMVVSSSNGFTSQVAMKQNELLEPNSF

CCCCGT
binding signal [1]: 1.05 fold enrichment (6-mer frequency, TF over GST control) | binding signal [2]: 1.08 fold enrichment (6-mer frequency, TF over GST control) | binding signal [3]: 1.02 fold enrichment (6-mer frequency, TF over GST control) | binding signal [4]: 1.1 fold enrichment (6-mer frequency, TF over GST control) | binding signal [5]: 1.06 fold enrichment (6-mer frequency, TF over GST control) | binding signal [6]: 1.13 fold enrichment (6-mer frequency, TF over GST control) | binding signal [7]: 1.1 fold enrichment (6-mer frequency, TF over GST control) | binding signal [8]: 1.01 fold enrichment (6-mer frequency, TF over GST control) | binding signal [9]: 1.03 fold enrichment (6-mer frequency, TF over GST control) | binding signal [10]: 1.07 fold enrichment (6-mer frequency, TF over GST control) | binding signal [11]: 1.1 fold enrichment (6-mer frequency, TF over GST control) | binding signal [12]: 1.26 fold enrichment (6-mer frequency, TF over GST control) | binding signal [13]: 1 fold enrichment (6-mer frequency, TF over GST control) | binding signal [14]: 1.13 fold enrichment (6-mer frequency, TF over GST control) | binding signal [15]: 1.06 fold enrichment (6-mer frequency, TF over GST control) | binding signal [16]: 1.08 fold enrichment (6-mer frequency, TF over GST control)
